Assay results as given in PubChem BioAssay (Tox21).
Several values for one entry are separate records, joined by “and”; a condition that tells them apart may be missing. Equal values may be shown once. Results filed as inconclusive are left out. A call without a number means that no potency is given here. A structure can be active in one record and inactive in another. Activity calls are given as the source filed them. Unless noted, calls follow the shape of the dose curve; as a rule, active = well fitted curve in the direction sought with a large enough effect in the repeat runs; inconclusive = weak or mixed curves; inactive = no such curve, though single readings can be large; an effect the other way counts as inactive or inconclusive.

Columns and labels:
[1] = qHTS assay for small molecule agonists of the p53 signaling pathway (AID 651631; calls by dose curve; also: nearly all actives have a fitted effect of over 15% in size; also: potency is read from the fitted curve at half-maximal effect)
Procedure, shortened: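 HCT-116 cells carrying a stable p53 response element–beta-lactamase reporter were plated, rested 5 h at 37 °C, then exposed to compound in DMSO for 16 h at 37 °C; reporter activity was read as FRET substrate fluorescence after 2 h at room temperature.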

[2] = qHTS assay for small molecules that induce genotoxicity in human embryonic kidney cells expressing luciferase-tagged ATAD5 (AID 651632); also: nearly all actives have a fitted effect of over 15% in size
Procedure, shortened: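 Luminescence read-out: after 16 hr compound exposure at 37C, ATAD5-luciferase HEK293T cells received Amplite, 30 min RT, then CCD imaging. A rise in signal marks genotoxic stress.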

[3] = qHTS assay for small molecule agonists of the p53 signaling pathway - cell viability (AID 651633; calls by dose curve; also: nearly all actives have a fitted effect of over 30% in size; also: potency is read from the fitted curve at half-maximal effect)
Procedure, shortened: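 p53RE-bla cells were treated with compound for 16 hours at 37 C. Cytotoxicity was then measured as CellTiter-Glo luminescence after 30 min at room temperature.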

[4] = qHTS assay for small molecules that induce genotoxicity in human embryonic kidney cells expressing luciferase-tagged ATAD5 - cell viability (AID 651634; calls by dose curve; also: nearly all actives have a fitted effect of over 25% in size; also: potency is read from the fitted curve at half-maximal effect)
Procedure, shortened: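 HEK293T ATAD5-luc cells, 2,000/well; compound 15.5 hr, 37C/5% CO2; CellTiter-Fluor 30 min, 37C; fluorescence read.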

[5] = qHTS assay for small molecule disruptors of the mitochondrial membrane potential (AID 720635); also: potency is read from the fitted curve at half-maximal effect
Procedure, shortened: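 HepG2 cells exposed to compound 1 hr at 37C, then Mito-MPS dye 30 min. Ratio read of aggregate (540/590 nm) versus monomer (490/535 nm) fluorescence.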

[6] = qHTS assay to test for compound auto fluorescence at 590 nm (red) in HepG2 cells (AID 720674)
Procedure, shortened: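 Seeding: 2,000 HepG2 cells/well, MEM/10% FBS, overnight 37 C. Dosing: compound vs DMSO. Incubation: 1 hr, 37 C, 5% CO2. Read: fluorescence 540 ex/590 em, Rose Bengal sodium as red reference.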

[7] = qHTS assay to test for compound auto fluorescence at 535 nm (green) in HepG2 cells (AID 720675)
[8] = qHTS assay to test for compound auto fluorescence at 590 nm (red) in HEK293 cells (AID 720679)
Procedure, shortened: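 Each well held 2,000 HEK293 cells in medium containing 10% dialyzed FBS. Following 4-5 hr attachment at 37C, 23 nL test compound or DMSO was added; plates sat overnight, and red fluorescence (540/590nm) was recorded.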

[9] = qHTS assay for small molecule disruptors of the mitochondrial membrane potential - cell viability (AID 720634; calls by dose curve;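 also: human HepG2 liver cancer cells; series mostly up to about 83 µM; nearly all actives have a fitted effect of over 20% in size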)
Procedure, shortened: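 Luminescence from CellTiter-Glo (ATP content) gave viability in HepG2 cells, read in the same wells as the MMP dye assay after 1 hr compound exposure at 37 C.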

[10] = qHTS assay to test for compound auto fluorescence at 460 nm (blue) in HEK293 cells (AID 720678)
Procedure, shortened: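 Cells were seeded and left to adhere for 4-5 hr at 37C. Compounds were then pin-transferred. After an overnight incubation at 37C under 5% CO2, intrinsic fluorescence at 405/460 nm was measured and referenced to triamterene.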

Compound | Potency [1] | Potency [2] | Potency [3] | Potency [4] | Potency [5] | outcome [6] | outcome [7] | outcome [8] | Potency [9] | outcome [10]
CCCCC1C(=O)NC(=O)N(C2CCCCC2)C1=O (stereo not given) | inactive | inactive | inactive | inactive | inactive | inactive | inactive | inactive | – | –
CC(C)(C)OOC(C)(C)CCC(C)(C)OOC(C)(C)C | inactive | – | inactive | inactive | inactive | inactive | – | inactive | inactive | inactive
CCCCC#N | inactive | inactive | inactive | inactive | inactive | inactive | inactive | inactive | – | inactive
COC1CC(=C(c2cccs2)c2cccs2)C[N+](C)(C)C1 (stereo not given) | inactive | inactive | inactive | inactive | inactive | inactive | inactive | inactive | – | inactive
Cc1ccc2c(C)cccc2c1 | inactive | inactive | inactive | inactive | – | inactive | inactive | inactive | – | inactive
Cc1nc2ccccc2c(=O)n1-c1ccccc1Cl | inactive | inactive | inactive | inactive | – | inactive | inactive | – | – | inactive
CC(C)CCCCCCCOC(=O)c1ccccc1C(=O)OCCCCCCCC(C)C | inactive | – | inactive | inactive | inactive | inactive | inactive | inactive | – | inactive
CCOC(=O)c1cn2nc(OP(=S)(OCC)OCC)cc2nc1C | inactive | inactive | inactive | inactive | – | inactive | inactive | inactive | – | inactive
CCC(C)Cl (stereo not given) | inactive | inactive | inactive | inactive | inactive | inactive | inactive | inactive | – | –
Clc1ccc(Cl)c(Cl)c1 | inactive | – | inactive | inactive | inactive | inactive | inactive | inactive | inactive | inactive
CC(Oc1cccc(Cl)c1)C(=O)O (stereo not given) | inactive | inactive | inactive | inactive | inactive | inactive | inactive | inactive | – | inactive
N#CC(C#N)=C(C#N)C#N | inactive | inactive | inactive | inactive | – | inactive | – | inactive | – | inactive
CCC[N+](CCC)(CCC)CCC | inactive | inactive | inactive | inactive | inactive | inactive | inactive | inactive | – | inactive
CCCCCl | inactive | – | inactive | inactive | – | inactive | inactive | inactive | inactive | inactive
c1ccc2c(c1)-c1cccc3cccc-2c13 | inactive | – | inactive | inactive | 61.7 µM (active) and 61.1 µM (active) | inactive | inactive | – | – | –
CCCCNC(=O)OCC#CI | 68.6 µM (active) | inactive | 60.8 µM (active) | – | 4.31 µM (active) and 6.86 µM (active) | inactive | – | inactive | – | –
O=C(CCl)CCl | 24.3 µM (active) | – | inactive | 63.4 µM (active) and 54.5 µM (active) | – | inactive | inactive | inactive | – | inactive
FC(F)OC(F)(F)C(F)Cl (stereo not given) | inactive | – | inactive | inactive | inactive | inactive | inactive | inactive | inactive | inactive
NC(=S)c1c(Cl)cccc1Cl | inactive | – | inactive | – | inactive | inactive | inactive | inactive | inactive | inactive
CCOc1cccc(C2(N3CCN(c4ccccc4)CC3)CCC(C)CC2)c1 (stereo not given) | inactive | inactive | inactive | inactive | inactive | inactive | inactive | inactive | – | inactive
C#C[C@]1(O)CC[C@H]2[C@@H]3CCC4=CC(=O)CCC4=C3C=C[C@@]21CC | inactive | – | inactive | inactive | – | inactive | inactive | inactive | – | inactive
O=C=NC1CCCCC1 | inactive | – | inactive | inactive | – | inactive | – | – | inactive | inactive
CC(Cl)C(=O)O (stereo not given) | inactive | inactive | inactive | inactive | – | inactive | inactive | inactive | – | inactive
CC(C)(C)NCC(O)c1cc(Cl)c(N)c(C(F)(F)F)c1 (stereo not given) | inactive | inactive | inactive | inactive | inactive | inactive | – | inactive | – | inactive
CCCCCCCCn1sccc1=O | 12.2 µM (active) and 25.5 µM (active) | inactive | – | 54.6 µM (active) | 30.7 µM (active) and 64.1 µM (active) | inactive | inactive | inactive | inactive | inactive
C=CCOCC1CO1 (stereo not given) | inactive | inactive | inactive | inactive | – | inactive | inactive | inactive | – | inactive
CC(C)c1ccc(OP(=O)(Oc2ccc(C(C)C)cc2)Oc2ccc(C(C)C)cc2)cc1 | inactive | inactive | inactive | inactive | – | inactive | inactive | – | – | inactive
OCCSSCCO | inactive | inactive | inactive | inactive | – | inactive | inactive | inactive | – | inactive
C[C@@H]1C[C@@H]([C@H](O)CC2CC(=O)NC(=O)C2)C(=O)[C@@H](C)C1 | 11.9 µM (active) and inactive | – | inactive | 1.33 µM (active) and 271 nM (active) | – | inactive | – | – | inactive | inactive
C[N+]1(CCF)[C@@H]2CC[C@H]1CC(OC(=O)C(O)(c1ccccc1)c1ccccc1)C2 (stereo not given in full) | inactive | inactive | inactive | inactive | inactive | inactive | – | inactive | – | inactive
